# Only some compounds are listed: those with a hit (about 19% of all), similar ones and a draw of the others.
# HT1080-NT tox = qHTS for induction of synthetic lethality in tumor cells producing 2HG: qHTS for the HT-1080-NT fibrosarcoma cell line | 360,000 compounds, 1.6% hits | AID 686970, 2013 | HT-1080-NT fibrosarcoma viability, CellTiter-Glo ATP luminescence, 48 h | Potency, µM (series often up to 46.1 µM), for the others: at the highest dose activity, negative = less viability, most hits filed as cytotoxic;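 also: NT is the 2HG producing partner of a matched IDH1 knockdown line; 0% = DMSO-treated cells and -100% = media-only wells without cells; nearly all actives have a fitted effect of over 55% in size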
#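 HT-1080-NT; 750 cells/well; 5% FBS RPMI; 48 h compound, 37 degrees C; CellTiter-Glo luminescence; curve fitting and curve-class assignment.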
# DT40 TDP1 no CPT = qHTS for Inhibitors of human tyrosyl-DNA phosphodiesterase 1 (TDP1): qHTS in cells in absence of CPT; DT40 Tdp1-/- hTDP1 cells, no CPT, ATP luminescence, 48 h; Potency, µM (series often up to 46.2 µM), for inactives: top-dose activity change, negative = growth inhibition, most hits filed as inhibitors; 420,000 compounds, 15% hits; also: nearly all actives have a fitted effect of over 55% in size
#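 Cells were dispensed at 400 per well, compounds added by pin tool, plates incubated ≥48 hr at 37 °C, then CellTiter-Glo added for 30 min at room temperature before luminescence reading. Line: DT40 Tdp1-/- complemented with hTDP1; camptothecin omitted.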
# KB-V1 cytotox = qHTS assay for MDR1-selective chemotherapeutics: Primary screen using the drug-selected MDR subline cells KB-V1. KB-V1 MDR cells viability, CellTiter-Glo, 72 h. AID 1347076, 2019. Potency, µM (titrated, usually from 46.1 µM), most hits filed as cytotoxic. 400,000 compounds, 3.4% hits; also: nearly all actives have a fitted effect of over 60% in size
#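 In this primary screen, KB-V1 cells overexpressing P-gp are incubated with library compounds (lowest to highest concentration) for 72 h at 37 degrees C before a luminescent ATP viability read.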
# TDP1 cell CPT = qHTS for Inhibitors of human tyrosyl-DNA phosphodiesterase 1 (TDP1): qHTS in cells in presence of CPT. Potency, µM (doses to about 46.2 µM), inactives show at the top dose activity change, negative = growth inhibition, usual class: inhibitors. 420,000 compounds, 12% hits. AID 686979, 2013. chicken DT40 Tdp1-/-;hTDP1 cells + 20 nM CPT, ATP luminescence, 48 h; also: nearly all actives have a fitted effect of over 55% in size
#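 Cell growth measured by CellTiter-Glo luminescence after a minimum 48 h, 37 C compound exposure with 20 nM CPT in Tdp1-knockout DT40 cells stably expressing hTDP1, seeded 400/well; qHTS titration format.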
# HT1080 IDH1KD tx = qHTS for induction of synthetic lethality in tumor cells producing 2HG: qHTS for the HT-1080-IDH1KD cell line; HT-1080 IDH1 knockdown viability, ATP luminescence, 48 h; Potency, µM (titrated, usually from 46.1 µM), without a hit: at the highest dose activity, negative = toxicity, actives largely listed as cytotoxic; 360,000 compounds, 2% hits; AID 686971, 2013;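 also: 0% = DMSO wells and -100% = cell-free medium wells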
#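 In this qHTS, HT-1080 cells depleted of IDH1 are exposed for 48 h at 37 °C to compound titrations. Toxicity is scored from CellTiter-Glo luminescence, with DMSO as full viability and medium alone as none.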
# KB-3-1 tox = qHTS assay for MDR1-selective chemotherapeutics: Primary screen using the parental adenocarcinoma cell KB-3-1; KB-3-1 viability, CellTiter-Glo ATP luminescence, 72 h; Potency, µM (highest dose often 46.1 µM), actives largely listed as cytotoxic; 400,000 compounds, 1.4% hits; also: nearly all actives have a fitted effect of over 60% in size
#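 Using CellTiter-Glo luminescence, growth of non-resistant KB-3-1 adenocarcinoma cells is assessed 72 h after pin-tool compound addition at 37 °C. Normalized responses across the concentration series yield fitted curves.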
# The depositor's hits bear a star; i = inactive; ? = inconclusive; . = not tested or not shown; [ ] = dose if it differs, or a comment. Calls follow the shape of the dose curve; as a rule, active = well fitted curve in the direction sought with a large enough effect; inconclusive = small, poorly fitted or top-dose-only effect, or another doubt; inactive = no such curve, though single readings can be large; an effect the other way counts as inactive or inconclusive. Unless noted, % is scaled to controls: 0 for no effect and ±100 for the full control effect; potency is read from the fitted curve at half-maximal effect.
SMILES,HT1080-NT tox,DT40 TDP1 no CPT,KB-V1 cytotox,TDP1 cell CPT,HT1080 IDH1KD tx,KB-3-1 tox
O=Cc1ccccc1OCc1nnsc1Cl,?,?,i,?,?,i
COc1ccc(COC(=O)C2CCN(S(=O)(=O)c3ccc(C)cc3)CC2)cc1,6%,1%,i,-1%,3%,i
FC(F)Oc1ccc(-c2csc(=Nc3cccnc3)n2CC2CCCO2)cc1 (stereo not given),-4%,13µM*,i,15µM*,-25%,i
O=C(/C=C/[C@H]1O[C@@H](n2ccc(=O)[nH]c2=O)[C@H](O)[C@@H]1O)NCCc1c[nH]c2ccccc12,20%,28%,i,1%,17%,i
Cc1cccc(C(=O)NCC(=O)N2CCC2)c1,0%,21%,i,-17%,-4%,i
COc1cc(/C=C/C(=O)N2CCN(Cc3ccccc3)CC2)cc(OC)c1OC,-2%,18µM*,i,-73%,0%,i
Cc1ccc(C)c(NC(=O)CN2C(=O)CCc3ccccc32)c1,.,0%,.,-6%,.,.
COc1cc(OC)cc(C(=O)OCC(=O)Nc2nnc(-c3ccccc3)o2)c1,-7%,?,?,?,-20%,i
CN(C)c1ccc(NS(=O)(=O)c2cccc(Cl)c2)cc1,-1%,10µM*,?,-16%,-4%,i
CC1=C(C)/C(=N\OS(=O)(=O)c2ccccc2)C=CC1=O,7.1µM*,0.56µM*,16µM*,0.56µM*,8.9µM*,11µM*
CO[C@H]1C[C@H](O[C@H]2[C@H](C)[C@@H](O[C@@H]3O[C@H](C)C[C@H](N(C)C)[C@H]3OC(C)=O)[C@@H](C)C[C@]3(CO3)C(=O)[C@H](C)[C@@H](OC(C)=O)[C@@H](C)[C@@H](C)OC(=O)[C@@H]2C)O[C@@H](C)[C@@H]1OC(C)=O,.,-17%[21.1 µM],.,11%[21.1 µM],.,.
COCCn1c(-c2ccc(Br)cc2)csc1=Nc1cccnc1,-29%,18µM*,?,16µM*,-28%,15µM*
COc1cc2ncnc(NCc3ccco3)c2cc1OC,4%,?,i,18µM*,0%,i
NCCOB(c1ccccc1)c1ccccc1,.,16µM*,.,?,.,.
CCc1[nH]nc(C(=O)NC2CCCN(Cc3ccccc3F)C2)c1C (stereo not given),1%,-8%,i,-22%,-5%,i
Oc1cccc(/C=N/Nc2cc(N3CCCC3)nc(N3CCCC3)n2)c1,2%,?,i,?,2%,?
CC1(OC(=O)CCc2ccccc2)C(=O)C=C2C=C(c3ccc(C#N)cc3)N(CCN3CCOCC3)C=C2C1=O (stereo not given),3%,-2%,i,-4%,9%,i
COCCn1c(=O)[nH]c2cc(C(=O)N3CCN(c4ccc(F)cc4)CC3)ccc2c1=O,.,?,i,?,.,i
COc1cccc(NC(=O)N2CCc3nc(NCc4cccc(Oc5ccccc5)c4)ncc3C2)c1,?,21µM*,?,10µM*,?,8.2µM*
O=C1N/C(=C\c2ccc(N3CCOCC3)c(F)c2)C(=O)N1Cc1ccccc1,?,-10%,i,0%,18µM*,i
O=C(O)c1ccc(N/N=C/C2=Cc3ccccc3OC2)cc1,?,5%,i,-22%,?,i
Cc1ccc2nc3sc(C(=O)N4CCCc5ccccc54)c(N)c3cc2c1,-2%,15µM*,6.5µM*,?,2%,?
COc1ccc(C)cc1-n1c(SCC(=O)Nc2cc(C)on2)nc2sc(C)c(C)c2c1=O,-1%,8.2µM*,i,12µM*,-16%,i
CN(C)C=Nc1ncc2c3ccccc3n(CCN(C)C)c2c1C#N,-9%,23µM*,?,21µM*,-10%,?
Cc1ccc(-n2ncc(C(=O)NCc3ccc4c(c3)OCO4)c2C2CCN(C(=O)OC(C)(C)C)CC2)cc1C,.,?,i,23µM*,.,i
SMILES,HT1080-NT tox,DT40 TDP1 no CPT,KB-V1 cytotox,TDP1 cell CPT,HT1080 IDH1KD tx,KB-3-1 tox
Cc1ccc(CC#N)c(-c2c(CC#N)ccc(C)c2C)c1C,2%,23µM*,?,?,0%,i
Cc1ccccc1Cn1c2ccccc2c2cnn(CC(=O)NC3CCC(C)CC3)c(=O)c21 (stereo not given),.,18µM*,?,18µM*,.,i
Cn1c(=O)c2c(-c3ccccc3)n(-c3ccccc3)cc2n(C)c1=O,5%,4.6µM*,i,3.7µM*,-6%,i
Nc1[nH]c(=O)nc(Nc2ccccc2)c1N=O,0%,-14%,i,?,-1%,i
CCOC(=O)c1c(-c2ccccc2)oc2ccc(O)c(CN3CCOCC3)c12,?,23µM*,?,23µM*,?,i
COc1cccc(N2CCN(C(=O)Cn3cnc4onc(-c5ccc(F)cc5)c4c3=O)CC2)c1,.,21µM*,i,23µM*,.,i
Cc1ccccc1NC(=O)CSC1=Nc2ccccc2C2=NC(CCC(=O)NCc3ccccc3)C(=O)N12 (stereo not given),.,?,i,-26%,.,i
COc1cccc(CN2C(=O)NC(C)(C3CCN(Cc4cccc(O)c4)CC3)C2=O)c1OC (stereo not given),.,-26%,.,-21%,.,.
C=CC(=O)N(CCC)C(c1ccccc1)c1ccccc1OC (stereo not given),-3%,15µM*,i,16µM*,-3%,?
COc1ccc([C@H]2N[C@]3(CCCN(Cc4cccn4C)C3=O)[C@H]3C(=O)N(Cc4ccccc4)C(=O)[C@@H]23)cc1,-4%,-6%,i,-25%,8%,i
Cc1ccc2c(c1)c1c(c(=O)n(Cc3ccccc3)c(=O)n1CC(=O)NCc1ccccc1Cl)n2C,.,-4%,i,1%,.,i
O=C(CCNc1cc(Cl)cc(Cl)c1)c1ccco1,3%,13µM*,i,13µM*,4%,i
COc1ccc(NC(=O)COC(=O)Cn2cnc3ccccc3c2=O)c(OC)c1,11%,-17%,i,-4%,0%,i
O=S(=O)(c1ccccc1)N1CCC2(CC1)CN(c1ncccn1)C2,.,-11%,.,-2%,.,.
C/C(=N\NC(=O)c1cc2ccccc2cc1O)c1ccc(C)o1,?,15µM*,?,18µM*,?,?
FC(F)(F)C(F)(F)C(F)(F)C(F)(F)C(F)(F)C(F)(F)F,.,7%,.,2%,.,.

# From PubChem
